A selection: hits, their analogues and other compounds. The true share with any hit is near 7.1%.
LASV entry inh = Lassa virus entry inhibition; Lassa virus pseudotyped entry inhibition, cell-based qHTS; Potency, µM (highest dose often 49.2 µM), inactives show top-dose activity change, negative = inhibition, hits mostly inhibitors; 18,000 compounds, 4.1% hits; AID 720533
Marburg entry = blocks Marburg virus binding or cell entry. Marburg virus pseudotype entry/binding inhibition, cell-based. Potency, µM (titrated, usually from 49.2 µM), for the others: at the top dose activity change, negative = inhibition, hits mostly inhibitors. 18,000 compounds, 6.5% hits
Starred values were filed as active, the others as inactive; ? = inconclusive; . = not tested or not shown; + = active, no number; ! = a repeat was not active; [ ] = dose if it differs, or a comment. The call rests on the fitted dose curve; tested in HEK293 cells. On the % scale 0 is the no-effect control and ±100 the full control effect; potency means the concentration at half of the fitted maximal effect.

SMILES	LASV entry inh	Marburg entry
C[C@@H]1CCCN1[C@@H]1C[S+](=O)([O-])N[C@@H]1COCc1ccccc1	8%	14%
CC(=O)OC1CC[C@@]2(C)C3CC[C@@]4(C)C(CC5O[C@@]6(CCC(C)CO6)C(C)C54)C3CC[C@@H]2C1 (some centres not stated)	-7%	9%
CN1CCCC(n2nc(Cc3ccc(Cl)cc3)c3ccccc3c2=O)CC1 (configuration not stated)	?	7.9µM*
COc1cc(CN2CCOc3ccc(CN4CCN(CCO)CC4)cc3C2)ccc1F	14%	3%
Cc1ccc(C)c(CN2CCc3nnc(CNC(=O)c4cc(C)oc4C)n3CC2)c1	-4%	+
CCOC(=O)[C@@H]1CSCCS(=O)(=O)N1C(=O)[C@@H](NC(=O)OC(C)(C)C)[C@@H](C)CC	13%	12%
CCCCCCCC(=O)OCC(O)CO (configuration not stated)	0%	13%
COc1cccc(-c2cc(=O)c3cc(NC(=O)c4ccccc4)ccc3[nH]2)c1	?	7.1µM*
CCN(CC)CCOc1ccc2c(c1)C(=O)c1cc(OCCN(CC)CC)ccc1-2	?	6.3µM*
COC(=O)N[C@H](CC(C)=O)c1ccc2c(c1)OCO2	-15%[8.59 µM]	-17%[8.59 µM]
CCOC(=O)NN=C1C[C@@H](O)[C@@H](O)[C@@H]2[C@H]3C(=O)N(Cc4ccccc4)C(=O)[C@@H]3CC[C@@H]12	8%[8.59 µM]	25%[8.59 µM]
CCOC(=O)C1OC1C(=O)N[C@@H](CC(C)C)C(=O)NCCC(C)C (some centres not stated)	-4%	5µM*
CCCCCC(=O)N1C[C@@H](O)[C@H](n2cc(-c3ccc(F)cc3)nn2)C[C@H]1c1ccc(C)cc1	10%	-9%
O=C1NC(=O)C(N2CCc3ccccc32)=C1c1ccc(Cl)cc1	-18%	?
CN1C[C@H](C(=O)N[C@]2(C)O[C@@]3(O)[C@H]4CCCN4C(=O)[C@H](Cc4ccccc4)N3C2=O)C[C@H]2c3cccc4[nH]cc(c34)C[C@@H]21	3%	31%
COc1cccc([C@@H]2Oc3ccc(Br)cc3[C@H](O)[C@@H]2O)c1	12%[8.59 µM]	?
NCCNS(=O)(=O)c1cccc2c(Cl)cccc12	?	10µM*
Cc1cnc(-n2ncc(C(=O)NCCc3cccnc3)c2C)nc1-c1ccc(F)cc1	-13%	?
COC(=O)N[C@@H](c1ccccc1)[C@]1(C(C)=O)CCCC1=O	10%[8.59 µM]	-4%[8.59 µM]
COC(=O)C1=C(C(=O)OC)[C@@H]2N(C)c3ccccc3[C@@]23C[C@@H](C(=O)OC)N(C(=O)NC2CCCC2)C3=N1	14%[8.59 µM]	?
C[C@@H]1N[S+](=O)([O-])c2cc(Cl)ccc2O[C@H]1c1ccccc1	7%	-3%
CCc1nn2ncccc2c1-c1ccnc(NC2CC2)n1	.	-14%
COc1ccc2c(c1)CO[C@H]([C@H](O)CO)[C@H]2C=Cc1ccccc1	.	-6%[8.59 µM]
CCS(=O)(=O)c1ccc(OC)c(Nc2ncc(-c3cccc(-c4ccccc4F)c3)o2)c1	.	-74%
OC1C=C2CCN3Cc4cc5c(cc4C(C1O)C23)OCO5 (configuration not stated)	-28%	13µM*
SMILES	LASV entry inh	Marburg entry
OC[C@@H](O)COc1cccc2ccccc12	-4%	-8%
C[C@@H]1CC[C@H]2C(=O)N(Cc3ccc(Cl)cc3)C[C@@H](O)CN2[C@@H]1c1ccc(Br)cc1	-2%[8.59 µM]	-15%[8.59 µM]
NC(N)=NN=C(/C=C/c1ccc([N+](=O)[O-])o1)/C=C/c1ccc([N+](=O)[O-])o1	6.3µM*	14µM*
COc1ccc(O[C@H]2C=C[C@@H](c3ccccc3)O[C@H]2CON=C(C)CCN2CCCCc3nc(C)c(C)cc32)cc1	24%[8.59 µM]	50%[8.59 µM]
O[C@@H]1C[C@H](c2ccccc2)N(CC2CCCCC2)C[C@@H]1n1cc(C2CC2)nn1	-21%	-27%
Cc1ncc(CO)c(CO)c1O	-7%	28µM*!
Nc1ccccc1C(=O)C=Cc1ccc2c(c1)OCO2	46%[8.59 µM]	97%[8.59 µM]
OC1(c2cccnc2)CCN(Cc2ccc3c(c2)CN(Cc2ccc(Cl)cc2)CCO3)CC1	6%	4%
CC1CC[C@@]2(OC1)OC1CC3C4CC[C@@H]5CC(O)CC[C@@]5(C)C4CC[C@]3(C)C1C2C (some centres not stated)	-2%	17%
CCCCCCN1C[C@@H](O)[C@H](n2cc(C3CC3)nn2)C[C@H]1c1ccc(OC)cc1	-8%	-22%
CCN(CC)C(=S)SSC(=S)N(CC)CC	40µM*!	20µM*
O=C(C=Cc1ccccc1)Nc1cccc(C(=O)NCCc2ccccc2)c1	-13%	8%
COC1=C2C[C@H](C)C[C@H](OC)[C@H](O)[C@@H](C)/C=C(/C)[C@H](OC(N)=O)[C@@H](OC)/C=C\C=C(\C)C(=O)NC(=CC1=O)C2=O	5%	23%
CCCC(=O)O[C@]1(C(=O)CCl)[C@@H](C)C[C@H]2[C@@H]3CCC4=CC(=O)C=C[C@]4(C)[C@@]3(F)C(=O)C[C@@]21C	?	7.9µM*
C[CH2][Hg][S]c1ccccc1C(=O)O	1.1µM*	?
O=C(C1CCCCC1)N1C[C@H](O)[C@H](n2cc(C3CC3)nn2)C[C@@H]1c1ccccc1	2%	22%
COC[C@@H](O)[C@H]1OCc2ccccc2[C@H]1C=Cc1ccccc1	-2%[8.59 µM]	7%[8.59 µM]
O=C1OC2(CCCCC2)CC2=C1[C@H]1O[C@](c3ccsc3)(Cc3ccccc31)O2	-11%[8.59 µM]	35%[8.59 µM]
CN1C2CCC1CC(OC(c1ccc(F)cc1)c1ccc(F)cc1)C2 (configuration not stated)	?	5.6µM*
CC(C)C[C@H]1C(=O)N2CCC[C@@H]2[C@]2(O)O[C@](NC(=O)[C@H]3C=C4c5cccc6[nH]c(Br)c(c56)C[C@H]4N(C)C3)(C(C)C)C(=O)N12	-6%[17.8 µM]	5%[17.8 µM]
C[C@@H]1C(c2ccccc2)=CC(=O)c2nc3ccccc3cc2[C@@H]1C(=O)N1CCCC1	-3%[8.59 µM]	-10%[8.59 µM]
OCc1ccc(-c2nn(Cc3ccccc3)c3ccccc23)o1	?	14µM*
OC(CN1CCN(c2cccc(Cl)c2)CC1)C(c1ccccc1)c1ccccc1 (configuration not stated)	28µM*	35µM*
COc1cc(CNC(=O)CCCC/C=C/C(C)C)ccc1O	25µM*!	7%
CCN1C(=NCc2cccc(Cl)c2)N[C@@H](CCc2ccccc2)[C@H](C(=O)OC)[C@H]1C	-21%[8.59 µM]	65%[8.59 µM]
COc1ccc(-c2coc3ncnc(N)c23)cc1	-18%	-38%
CCN(CC)CCCN=C1NC(c2cccc(F)c2)C(C(=O)OC)=C(C)N1Cc1ccccc1 (configuration not stated)	-26%[8.59 µM]	?
